ALDH1A1 inh – qHTS Assay for Inhibitors of Aldehyde Dehydrogenase 1 (ALDH1A1); Aldehyde dehydrogenase 1A1 (Homo sapiens), P00352; Purified ALDH1A1, NADH fluorescence, propionaldehyde substrate; Potency, µM (series often up to 75.3 µM), inactives show top-dose activity, negative = inhibition, most hits filed as inhibitors; hit rate 7.3% among 220,000; AID 1030, 2008; active means well fitted inhibition curve with a large enough effect, not every such curve was filed as active; inconclusive means small, poorly fitted or top-dose-only effect, or another doubt; inactive means no such curve, though single readings can be large or run the other way;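 further: plate controls were no enzyme wells and a reference inhibitor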
Target sequence (P00352 whole entry, looked up): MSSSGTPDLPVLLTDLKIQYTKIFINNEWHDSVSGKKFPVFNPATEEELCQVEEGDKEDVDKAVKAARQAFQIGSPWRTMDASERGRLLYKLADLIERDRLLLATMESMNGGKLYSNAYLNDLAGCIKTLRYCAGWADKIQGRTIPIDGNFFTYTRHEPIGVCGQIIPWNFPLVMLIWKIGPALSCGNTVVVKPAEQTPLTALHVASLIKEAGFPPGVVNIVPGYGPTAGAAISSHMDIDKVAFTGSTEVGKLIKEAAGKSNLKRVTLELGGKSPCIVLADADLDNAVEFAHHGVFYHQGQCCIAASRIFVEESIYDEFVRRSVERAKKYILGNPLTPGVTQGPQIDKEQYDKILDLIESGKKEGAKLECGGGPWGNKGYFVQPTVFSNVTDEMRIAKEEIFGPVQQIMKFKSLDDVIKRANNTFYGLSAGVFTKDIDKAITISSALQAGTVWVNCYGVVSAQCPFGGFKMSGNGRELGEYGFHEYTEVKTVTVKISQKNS
HTT cytoprotect – qHTS Multiplex Assay to Identify Dual Action Probes in a Cell Model of Huntington: Cytoprotection (ATP) | PC12 HTT-Q103 induced, cytoprotection, ATP luminescence, 40 h | Potency, µM (titrated, usually from 56.4 µM), inactives show cytoprotection (ATP increase), usual class: activators | hit rate 0.14% among 230,000; further: % of control where 0% means no effect; nearly all actives have a fitted effect of over 45% in size
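PC12 cells with ecdysone-inducible HTT exon 1 Q103-GFP, induced with 100 nM tebufenozide and co-treated with library compounds in a dose series (1536-well, 1500 cells/well). Cytoprotection read as ATP content by ATPlite luminescence.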
HTT aggregate – qHTS Multiplex Assay to Identify Dual Action Probes in a Cell Model of Huntington: Aggregate Formation (GFP); PC12 HttQ103-GFP aggregates, Acumen cytometry, 40 h; Potency, µM (doses to about 46.1 µM), for the others: top-dose activity change, negative = inhibition, actives largely listed as inhibitors; hit rate 1.1% among 220,000; further: on the % scale 0 is the no-effect control and ±100 the full control effect; nearly all actives have a fitted effect of over 60% in size
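Huntingtin Q103 exon 1–GFP aggregates in induced PC12 cells (100 nM tebufenozide) were quantified by cytometry from lysates, with compounds dosed in titration.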
Luc counter – Counterscreen for Luciferase (Kinase-Glo TM) Inhibition | Kinase-Glo luciferase, ATP luminescence, 8 min | Potency, µM (top dose mostly 38.3 µM), inactives show top-dose activity change, negative = inhibition, most hits filed as inhibitors | hit rate 0.28% among 200,000; further: on the % scale 0 is the no-effect control and ±100 the full control effect; nearly all actives have a fitted effect of over 60% in size
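Inhibition of Kinase-Glo luciferase light generation was assessed at 10 uM ATP in pH 7.2 imidazole buffer, with luminescence measured after eight minutes at ambient temperature.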
Lamin A splicing – qHTS Assay for Modulators of Lamin A Splicing | AID 1487, 2009 | HeLa LMNA splicing GFP/RFP minigene ratio, 48 h | Potency, µM (doses to about 46.1 µM), inactives show at the top dose ratio change, negative = inhibition, most hits filed as inhibitors | hit rate 0.01% among 200,000; active means well fitted inhibition curve with a large enough effect in the signal ratio, with a control signal flat, not every such curve was filed as active; inconclusive means small, poorly fitted or top-dose-only effect, or effect the other way, or a change in a side signal; the % refers to the signal ratio; further: on the % scale 0 is the no-effect control and ±100 the full control effect
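S3 HeLa stable clones carrying a lamin A-EGFP splicing minigene plus DsRed2 were seeded at 600 cells/well in Opti-MEM with 2% FBS, pin-dosed and incubated 48 h at 37°C. Acumen cytometry (488 nm) gave the GFP/RFP total-intensity ratio.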
HPGD inh – qHTS Assay for Inhibitors of HPGD (15-Hydroxyprostaglandin Dehydrogenase); 15-hydroxyprostaglandin dehydrogenase [NAD(+)] (Homo sapiens), P15428; purified HPGD, NADH fluorescence kinetic, PGE2 substrate; Potency, µM, for inactives: top-dose activity change, negative = inhibition, usual class: inhibitors; hit rate 4.3% among 150,000; AID 894, 2007; active means well fitted inhibition curve with a large enough effect, not every such curve was filed as active; inconclusive means small, poorly fitted or top-dose-only effect, or another doubt; inactive means no such curve, though single readings can be large or run the other way; further: on the % scale 0 is the no-effect control and ±100 the full control effect
Target sequence (P15428 whole entry, looked up): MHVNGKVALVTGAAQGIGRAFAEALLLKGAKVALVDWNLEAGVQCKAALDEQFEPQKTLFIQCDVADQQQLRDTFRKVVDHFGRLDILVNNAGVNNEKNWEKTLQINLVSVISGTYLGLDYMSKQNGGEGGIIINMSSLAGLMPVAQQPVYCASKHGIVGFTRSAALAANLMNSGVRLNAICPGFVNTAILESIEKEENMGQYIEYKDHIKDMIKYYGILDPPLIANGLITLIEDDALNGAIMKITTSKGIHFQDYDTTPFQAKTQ
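20 nM HPGD preincubated 15 min at room temperature with compound in 50 mM Tris-HCl pH 8, 0.01% Tween 20. Started with 1 mM NAD+ and 30 uM prostaglandin E2; NADH fluorescence (360/450 nm) read 5 times over 30-s intervals, last minus first.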
Numbers without * were called inactive; ? = inconclusive; · = not tested or not shown; [ ] = dose if it differs, or a comment. Only some compounds are listed: those with a hit (about 9% of all), similar ones and a draw of the others. Unless noted, the call rests on the fitted dose curve; in most records, active means well fitted curve in the direction sought with a large enough effect; inconclusive means small, poorly fitted or top-dose-only effect, or another doubt; inactive means no such curve, though single readings can be large; an effect the other way counts as inactive or inconclusive. Potency means the concentration at half of the fitted maximal effect.

SMILES | ALDH1A1 inh | HTT cytoprotect | HTT aggregate | Luc counter | Lamin A splicing | HPGD inh
Cn1c(SCCOc2ccccc2Cl)nnc1-c1ccncc1 | 13% | -1% | 0.79µM* | 1% | -3% | -12%
C#CCOCCOCCOCCNc1nc(N2CCN(C(=O)[C@H](CCCCN)n3cc(C(N)[C@H](C)CC)nn3)CC2)nc(N2CCN(C(=O)[C@H](CCC(=O)O)n3cc(C(N)[C@H](C)CC)nn3)CC2)n1 (some centres not stated) | 22µM* | -7%[10 µM] | -7%[9.22 µM] | · | · | ·
Cc1nc(CSc2nsc(/C=C/N(C)C)c2C#N)cs1 | 6.3µM* | -7% | -5% | -2% | 15%[46 µM] | ·
COc1ccc(-n2c(-c3ccc(C)cc3)n[nH]c2=S)cc1 | -10% | -20%[10 µM] | ? | -2% | -1% | ?
O=C(NCCN1CCOCC1)C1CCC(=O)N1Cc1ccc(F)cc1 (configuration not stated) | 12% | -4% | -7% | -4% | 9% | -3%
O=C(CCc1nnc(C2CCCCC2)o1)N1CCN(Cc2ccccc2)CC1 | 8% | ? | ? | -1% | 0%[46 µM] | ·
COc1ccccc1N1CCN(Cc2ccc(O)c3ncccc23)CC1 | -7% | -77%[10 µM] | 1.1µM* | -4% | ? | -13%
CCCN(C(=O)Cn1ncc2c(=O)oc3ccccc3c21)c1cccc(C)c1 | 11µM* | -14% | 21% | -5% | -2% | 3%
O=C(O)CSc1nnc(CNc2ccc(F)cc2)n1-c1ccccc1 | · | 5%[10 µM] | -10%[9.22 µM] | · | · | ·
O=C(CC(c1ccccc1)c1ccco1)N1CCOCC1 (configuration not stated) | 40µM* | 9%[1.9 µM] | 10% | -3% | 0% | 18µM*
CC1CN(c2nc3ccccn3c(=O)c2/C=C(\C#N)S(=O)(=O)c2ccccc2)CC(C)O1 (configuration not stated) | 13µM* | -5%[0.074 µM] | -15% | -1% | 13% | 18µM*
O=C(C1=C(O)C(=O)N(c2ncccn2)C1c1ccc(Cl)c(Cl)c1)c1ccco1 (configuration not stated) | 7.9µM* | 4% | 13% | 5% | 25% | ?
CCCCSc1nnc2[nH]c(=O)cc(N)n12 | ? | -8% | 12% | 18% | 5% | 16µM*
O=C(CNC(=O)c1ccc(N2C(=O)c3ccccc3C2=O)cc1)OCC(=O)c1ccc(Cl)cc1 | 19% | 12%[10 µM] | 5% | 1% | 2% | -14%
COc1cccc(-n2nnnc2SCC(=O)Nc2cccc(NC(C)=O)c2)c1 | 7.1µM* | 1% | 6% | 2% | ? | -21%
O=C(CSc1nnc(COc2cccc3ccccc23)o1)N1c2ccccc2CCc2ccccc21 | 22µM* | -12% | 31% | -4% | 8% | -2%
CCOC(=O)C(=O)C1(C(=O)OCC)Oc2cc(OC)cc(OC)c2C(=O)C1c1ccccc1 (configuration not stated) | 10µM* | · | · | -2% | -8% | -10%
CC1CC(C)CN(C(=O)C(NS(=O)(=O)c2ccc3c(c2)oc(=O)n3C)C(C)C)C1 (configuration not stated) | -8% | 9% | -5% | -4% | 1% | -8%
C=C1c2cccc(C(F)(F)F)c2O[C@H](C(=O)OCC)[C@@H]1CCC(C)C | -7% | -16% | · | -1%[39.9 µM] | · | 0%
O=c1c(-c2cc(O)c(O)c(O)c2)coc2cc(O)c(O)c(O)c12 | 25µM* | -64% | · | -4% | · | 7.1µM*
CCCCC(=O)NC(c1ccco1)c1cc(Cl)c2cccnc2c1O (configuration not stated) | 3% | 14%[10 µM] | -2%[9.22 µM] | -3% | 2%[46 µM] | ·
Cc1[nH]c2c(C)cccc2c1CCNC(=O)c1ccc2c(c1[N+](=O)[O-])C(=O)c1ccccc1C2=O | -11% | -13% | 0% | 0% | ? | -10%
Cc1ccc(CNC(=O)CSc2c3c(nc4ccc(Cl)cc24)CCCC3)o1 | 8.9µM* | ? | -71% | 1% | ? | -28%
COc1ccc(CC(=O)Nc2ncc([N+](=O)[O-])s2)cc1OC | 20µM* | -11%[10 µM] | 3%[9.22 µM] | -1% | ? | ·
Cc1cc2c(cc1C)CSC(c1ccccc1OC(=O)C(C)(C)C)SC2 | 12% | 23%[10 µM] | -16% | 13% | ? | -4%
SMILES | ALDH1A1 inh | HTT cytoprotect | HTT aggregate | Luc counter | Lamin A splicing | HPGD inh
O=C(CSc1nnc(-c2ccco2)n1Cc1ccccc1)c1ccc(F)cc1 | 4µM* | -9% | -5% | -6% | 1% | 25µM*
CC1=CC(C)(C)NC(=S)N1c1cccc2ccccc12 | 22µM* | -6%[10 µM] | 5% | -3% | -3% | 1%
CC1=CC(c2ccccc2)n2nnnc2N1 (configuration not stated) | · | 7%[10 µM] | 30%[9.22 µM] | · | · | ·
O=c1[nH]c(-[n+]2ccccc2)c(/C=N/N=C(\[O-])c2ccccc2)s1 | · | -8%[10 µM] | 5%[9.22 µM] | · | · | ·
CCC(=O)N1N=C(c2cccc(NS(C)(=O)=O)c2)CC1c1cccs1 (configuration not stated) | 4% | -3%[10 µM] | -10% | -1% | -7% | -14%
COC(=O)C1=C(C)N(Cc2ccccc2)[C@]23O[C@](C(=O)OC)(C(=O)N2C1c1ccccc1)C1CCCC(=O)C13 (some centres not stated) | 14%[13.5 µM] | -19%[10 µM] | · | · | · | ·
CCCCn1c2c(c(=O)n(C)c1=O)C(c1ccc(OC)cc1)N1CCCCCC1=N2 (configuration not stated) | 0.14µM* | -68% | 5% | -7% | 2% | -11%
O=C(N[C@@H](Cc1ccccc1)C(=O)NC1CCCCC1)c1ccco1 | -6% | -3% | 4% | -2% | 14% | -11%
C=CCn1c(C)cc(C(=O)COC(=O)c2ccc3c(c2)NC(=O)CS3)c1C | ? | 0%[10 µM] | 5% | -1% | 3% | 22µM*
Oc1ccc(-c2n[nH]c(=S)n2-c2ccc3c(c2)OCCO3)cc1 | 25µM* | -2%[10 µM] | 30% | 1% | -9% | 20µM*
COc1ccc(NS(=O)(=O)c2ccc(NS(=O)(=O)c3ccc(SC)cc3)cc2)c(OC)c1 | ? | -25% | -13% | -3% | -4% | -14%
Cc1cccc(-c2nc3ccccc3c(=O)n2NC(=O)c2cccnc2Cl)c1 | -4% | 3%[10 µM] | -17% | 1% | -9% | -10%
Cc1ccc(-c2csc3ncnc(-n4nc(C)cc4N)c23)cc1 | 2µM* | -25% | -20% | 5% | ? | -13%
CCCOc1ccc(N2C(=O)CC(N3CCN(c4nc5ccccc5s4)CC3)C2=O)cc1 (configuration not stated) | 14µM* | 9%[10 µM] | 6% | 0% | -19% | -15%
Cc1ccc(OCc2nnc(SCC(=O)Nc3cccc4ccccc34)n2-c2ccccc2)cc1 | 7% | -26%[10 µM] | -3% | 2% | ? | -11%
COc1cccc(N=Nc2c(N)[nH]n3c(=O)cc(-c4ccccc4)nc23)c1 | 4% | -77% | 10µM* | 4% | -9% | -19%
COc1cccc(-n2c(CN3CCN(Cc4ccccc4)CC3)nc3ccc([N+](=O)[O-])cc3c2=O)c1 | 24µM* | 1%[10 µM] | 7% | 4% | -15% | -2%
CC(=O)c1ccc(NC(=O)CCc2c(C)nn(-c3ccc(N4CCCCC4)nn3)c2C)cc1 | · | · | · | · | -10%[46 µM] | ·

Screening results deposited in PubChem by National Center for Advancing Translational Sciences (NCATS).
